{"source": "the supplement of paper PMC10338343", "note": "± gives the standard deviation. The full ranking holds about 6,600 sequences; the median of “pre-steady-state target cleavage rate” is about 0.07, and the highest 2% start at about 0.72. The list comes from a sample in which the highest values are over-represented; it also holds similar and randomly drawn sequences."}
{"tested_on": "MIWI (PIWIL1) piRISC loaded with Kctd7 piRNA (30 nt)", "assay": "pre-steady-state target cleavage rate (min^-1); MIWI and MILI are mouse PIWI proteins and EfPiwi is from a freshwater sponge; tags in brackets are library labels; higher = faster piRNA-guided slicing of the target", "conditions": "guide: Kctd7 piRNA 5'p-UGUUAAUCUCUCAGAGAAGGUGACAGUGAU; auxiliary factor: 500 nM mouse GTSF1", "how_it_was_run": "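Cleave-'n-Seq: a transcribed, DNA-blocked target RNA library (0.1 nM) was mixed with 1 nM active affinity-purified piRISC carrying one synthetic guide, with or without 500 nM GTSF1 partner protein, in HEPES–potassium acetate buffer at 33 °C for 0–8 or 0–960 min. Uncleaved targets were sequenced and normalised to depth and to weakly complementary targets. Three trials were pooled, and k3 was capped at 0.0001 min^-1. The pre-steady-state cleavage rate came from a burst-and-steady-state fit.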"}
{"sequence": "UAGUGACAGACCUUCUCUGAGAUAUUAACA", "pre-steady-state target cleavage rate": "0.0437 ± 0.011"}
{"sequence": "UAGUCUGUCACCUUGUCUGAGAGAUUUUGA", "pre-steady-state target cleavage rate": "0.197 ± 0.06"}
{"sequence": "AUGACUGUCACCUUCACUGAGAGAUUAACA", "pre-steady-state target cleavage rate": "0.541 ± 0.032"}
{"sequence": "UUCACUGUUCACCUUCUCUGAGAGAUUAACA", "pre-steady-state target cleavage rate": "0.633 ± 0.036"}
{"sequence": "UACAGUGUCACCUUCUCUGAGAGAUUAACA", "pre-steady-state target cleavage rate": "0.663 ± 0.034"}
{"sequence": "AUGACUGUCACCUUCUCUGUGAGAUUAACA", "pre-steady-state target cleavage rate": "0.278 ± 0.013"}
{"sequence": "AUCACUGUCACGUUCACUGAGAGAUUAACA", "pre-steady-state target cleavage rate": "0.44 ± 0.025"}
{"sequence": "AUCGACUGUCACCUUCUCUGAGAGAUUAACA", "pre-steady-state target cleavage rate": "0.821 ± 0.059"}
{"sequence": "UACACUGUCACCUUCUCCUGAGAGAUUAACA", "pre-steady-state target cleavage rate": "0.115 ± 0.043"}
{"sequence": "UAGUGACUCACCUUCUGUGAGAGAUUAAGA", "pre-steady-state target cleavage rate": "0.088 ± 0.02"}
{"sequence": "UUCACUGGCACCUUCUCUGAGAGAUUAACA", "pre-steady-state target cleavage rate": "0.728 ± 0.15"}
{"sequence": "UUCACUGUCAACCUUCUCUGAGAGAUUAACA", "pre-steady-state target cleavage rate": "0.271 ± 0.019"}
{"sequence": "UACACUGGCACCUUCUCUGAGAGAUUAACA", "pre-steady-state target cleavage rate": "0.453 ± 0.12"}
{"sequence": "AUGACUGUCACCUACUCUGAGAGAUUAACA", "pre-steady-state target cleavage rate": "0.736 ± 0.042"}
{"sequence": "UACACUGUCACCUUCUCUGAGACUUUAUGA", "pre-steady-state target cleavage rate": "0.00869 ± 0.0047"}
{"sequence": "UAGUGAGUCACCUUGUCUGAGAGUUUAACA", "pre-steady-state target cleavage rate": "0.0617 ± 0.013"}
{"sequence": "UAGACUGUCACACUUCUCUGAGAGAUUAACA", "pre-steady-state target cleavage rate": "0.607 ± 0.04"}
{"sequence": "UACAGCUGUCACCUUCUCUGAGAGAUUAACA", "pre-steady-state target cleavage rate": "0.749 ± 0.036"}
{"sequence": "AACACUGUCACCUUCUCUGAGAGAUUAAGA", "pre-steady-state target cleavage rate": "0.189 ± 0.026"}
{"sequence": "AUCACUCAGACCUUCUCUGAGAGAUUAACA", "pre-steady-state target cleavage rate": "0.433 ± 0.024"}
{"sequence": "UAGUGAGUCACCUUCUGUCAGAGAUUAACA", "pre-steady-state target cleavage rate": "0.00937 ± 0.0041"}
{"sequence": "AUCACUGUCACGUUCUCUCAGAGAUUAACA", "pre-steady-state target cleavage rate": "0.0868 ± 0.0082"}
{"sequence": "UACACCGUCACCUUCUCUGAGAGAUUAACA", "pre-steady-state target cleavage rate": "0.78 ± 0.04"}
{"sequence": "UAGUGACAGUGCUUCUCUGAGAGUUUAACA", "pre-steady-state target cleavage rate": "0.00896 ± 0.0024"}
{"sequence": "UACACUGUCACCUUGACUGAGAGAUUUUGA", "pre-steady-state target cleavage rate": "0.117 ± 0.039"}
{"sequence": "AUCACUGUACACCUUCUCUGAGAGAUUAACA", "pre-steady-state target cleavage rate": "0.8 ± 0.055"}
{"sequence": "AUCAGUGUCAGCUUCUCUGAGAGAUUAACA", "pre-steady-state target cleavage rate": "0.734 ± 0.034"}
{"sequence": "UAGACUGUCACCUUCUGUGAGAGAUAUUGA", "pre-steady-state target cleavage rate": "0.0117 ± 0.004"}
{"sequence": "UUCACUAGUCACCUUCUCUGAGAGAUUAACA", "pre-steady-state target cleavage rate": "0.708 ± 0.032"}
{"sequence": "UAGUGACAGUGGAAGUCUGAGACAUAAACA", "pre-steady-state target cleavage rate": "< 0.0001"}
{"sequence": "UUCACUGUCACCUCUCUCUGAGAGAUUAACA", "pre-steady-state target cleavage rate": "0.289 ± 0.022"}
{"sequence": "UACACUGUCACCUCCUCUGAGAGAUUAACA", "pre-steady-state target cleavage rate": "0.731 ± 0.026"}
{"sequence": "UACUACUGUCACCUUCUCUGAGAGAUUAACA", "pre-steady-state target cleavage rate": "0.694 ± 0.032"}
{"sequence": "UUCACUGUCACCAUCUCUGAGAGAUUAACA", "pre-steady-state target cleavage rate": "0.738 ± 0.029"}
{"sequence": "UAGUGUGUCACCUUCUCUGAGACAUAAACA", "pre-steady-state target cleavage rate": "0.0331 ± 0.0077"}
{"sequence": "UAGUGUGUCGACCUUCUCUGAGAGAUUAACA", "pre-steady-state target cleavage rate": "0.155 ± 0.017"}
{"sequence": "UAGUCUGUCACCUUCUCUGAGAGAUAAUGA", "pre-steady-state target cleavage rate": "0.0204 ± 0.0082"}
{"sequence": "AUCCCUGUCACCUUCUCUGAGAGAUUAACA", "pre-steady-state target cleavage rate": "0.644 ± 0.051"}
{"sequence": "UACACUGUCACCUUCUCUGAGAGAUUACCA", "pre-steady-state target cleavage rate": "0.152 ± 0.024"}
{"sequence": "UUCACUGUCUCCUUCUCUGAGAGAUUAUGA", "pre-steady-state target cleavage rate": "0.122 ± 0.034"}
{"sequence": "UAGACUCACACCUUCUCUGAGAGAUAUUGA", "pre-steady-state target cleavage rate": "0.0233 ± 0.0066"}
{"sequence": "UAGACUGUCACCUUCUCUGAGAGAUUAACCA", "pre-steady-state target cleavage rate": "0.648 ± 0.054"}
{"sequence": "UAGACUGUCACCGUCUCUGAGAGAUUAACA", "pre-steady-state target cleavage rate": "0.769 ± 0.037"}
{"sequence": "UAGUGUGUCACCUUCUCUGAGACAUUUACA", "pre-steady-state target cleavage rate": "0.028 ± 0.0097"}
{"sequence": "UAGUGACACACCAACUCUGAGAGAUUAACA", "pre-steady-state target cleavage rate": "0.0222 ± 0.0043"}
{"sequence": "UUCACUGUCAGCUUCUCUGAGAGAUUAUCA", "pre-steady-state target cleavage rate": "0.24 ± 0.027"}
{"sequence": "UUCACAGUCACCUUCUCUGAGAGAUUAAGA", "pre-steady-state target cleavage rate": "0.137 ± 0.027"}
{"sequence": "UAGACUGUCACCUUCUCUGAGAAGAUUAACA", "pre-steady-state target cleavage rate": "0.0399 ± 0.0084"}
{"sequence": "AUCACUGCUCACCUUCUCUGAGAGAUUAACA", "pre-steady-state target cleavage rate": "0.8 ± 0.051"}
{"sequence": "UUCACUGUCACCUUCUCUGAGAGAAAAUGA", "pre-steady-state target cleavage rate": "0.0429 ± 0.015"}
{"sequence": "AUCAGACUCACCUUCUCUGAGAGAUUAACA", "pre-steady-state target cleavage rate": "0.726 ± 0.045"}
{"sequence": "UACACUGUCACCUUCACUGAGACAUUAACA", "pre-steady-state target cleavage rate": "0.19 ± 0.025"}
{"sequence": "UUGACUGUCACCUACUCUGAGAGAUUAACA", "pre-steady-state target cleavage rate": "0.689 ± 0.041"}
{"sequence": "UACACUGACACCUUCUCUGAGAGAUUUUGA", "pre-steady-state target cleavage rate": "0.0697 ± 0.019"}
{"sequence": "AUCACUGUCACAUUCUCUGAGAGAUUAACA", "pre-steady-state target cleavage rate": "0.799 ± 0.035"}
{"sequence": "UAGUGACAGUGUUUCUCUGAGAGAUUAACA", "pre-steady-state target cleavage rate": "0.00493 ± 0.0019"}
{"sequence": "UAGUGACACACCUUCUCUGAGUGAAUAACA", "pre-steady-state target cleavage rate": "0.00377 ± 0.0036"}
{"sequence": "UAGACUCACACCUUCUCUGAGAGAUUAUGA", "pre-steady-state target cleavage rate": "0.0733 ± 0.015"}
{"sequence": "UACUCUGUCACCUUCUGUGAGAGAUUAACA", "pre-steady-state target cleavage rate": "0.533 ± 0.025"}
{"sequence": "UAGACUGUUACCUUCUCUGAGAGAUUAACA", "pre-steady-state target cleavage rate": "0.745 ± 0.039"}
{"sequence": "UUCACUGUCUCCUUCUCUGAGAGAUUAUCA", "pre-steady-state target cleavage rate": "0.231 ± 0.035"}
{"sequence": "UACACUGAGACCUUCUCUGAGAGAUAUUGA", "pre-steady-state target cleavage rate": "0.0195 ± 0.0074"}
{"sequence": "AACACUGUCAGCUUCUCUGAGAGAUUAACA", "pre-steady-state target cleavage rate": "0.753 ± 0.039"}
{"sequence": "UACACUGUCACCUUCUCUGAGAGUUUAUCA", "pre-steady-state target cleavage rate": "0.137 ± 0.041"}
{"sequence": "UAGACUGUCACCUUCUCUGAGAGAUUAACG [g2:g27:cont:t1G]", "pre-steady-state target cleavage rate": "0.674 ± 0.034"}
{"sequence": "UACACUGUCACCUUCUCAGAGAGAAUAACA", "pre-steady-state target cleavage rate": "0.076 ± 0.021"}
{"sequence": "UUCAGUGUCACCUACUCUGAGAGAUUAACA", "pre-steady-state target cleavage rate": "0.509 ± 0.033"}
{"sequence": "AUCUCUGUCACCAUCUCUGAGAGAUUAACA", "pre-steady-state target cleavage rate": "0.633 ± 0.03"}
{"sequence": "AUCACUUGUCACCUUCUCUGAGAGAUUAACA", "pre-steady-state target cleavage rate": "0.754 ± 0.12"}
{"sequence": "UAGACUGCACCUUCUCUGAGAGAUUAACA", "pre-steady-state target cleavage rate": "0.698 ± 0.046"}
{"sequence": "UAGUCUGUCACCUUCUCUGAGACAUAAACA", "pre-steady-state target cleavage rate": "0.0237 ± 0.0074"}
{"sequence": "UUCACUGUUACCUUCUCUGAGAGAUUAACA", "pre-steady-state target cleavage rate": "0.342 ± 0.032"}
